This is an account of results in PubChem BioAssay AID602248 (The Scripps Research Institute Molecular Screening Center, 2012).

Out of some 360,000 compounds screened, about 1,700 (0.47%) were called active. Cut-off read from the data, not from the text of the source: active = activation above about 15%; inactive = the rest. Shown is part of a subset that was picked to be rich in actives.

This test is described as follows: counter-screen for M1 agonists: effect in parental CHO-K1 cells (AID 602248).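 Note: untransfected CHO-K1 host cells lacking M1 receptor as counterscreen.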 Conditions: Fluo-8 calcium fluorescence, at 3 µM, hits give high values, scaled to maximal ATP response, vehicle zero.
As to `CC(=O)c1ccccc1NC(=O)COC(=O)C1COc2ccccc2O1` (stereo unspecified), the activation was 0.64% (inactive). For `COc1ccc2c(CN3CCN(S(=O)(=O)c4cccs4)CC3)cc(=O)oc2c1` the value was 16.1% (active). For `O=C(COC(=O)c1cncc(Br)c1)Nc1ccc(S(=O)(=O)N2CCOCC2)cc1` the value was 0.85% (inactive). Take `CCOC(=O)c1c(C)oc(C)c(C(=O)OCC)c1=O`: the activation was 0.16% (inactive). `CC(=O)c1ccc(NC(=O)C(C)NCc2ccc(Cl)cc2)cc1` (stereo unspecified): the activation is 0.45% (inactive). For `CN(NC(=O)C1CC(=O)N(c2ccccc2)C1)C1=NS(=O)(=O)c2ccccc21` (stereo unspecified) the value was -0.27% (inactive). Turning to `COc1ccc(-n2c(Cc3cccn3C)nnc2SCC(=O)Nc2cc(C)cc(C)c2)cc1`, the activation was -0.02% (inactive). With `CCNC(=O)N1CCN(S(=O)(=O)c2ccc3c(c2)OCCCO3)CC1` the figure was 1.28% (inactive); with `Cc1ccc(NC(=O)COC(=O)CN2CCCCCC2=O)c(C)c1`, -0.27% (inactive). For `CC/C(=N\NC(=S)NC(C)C)c1ccc(OC(F)F)cc1` the value was 0.04% (inactive).

On to `CSc1sc(C)cc1C1C(C#N)=C(N)N(c2cccnc2)C2=C1C(=O)CCC2` (stereo unspecified), for which the activation was 0.25% (inactive). As for `COc1ccc(CCNC(=O)C(=O)NCC2CCNCC2)cc1OC`, the activation was 1.91% (inactive). On to `COc1ccc(NC(=O)CSc2nncc(=O)n2N)cc1OC`, for which the activation is 1.17% (inactive). With `CCSc1nsc(NC(=O)Nc2cccc(C(C)=O)c2)n1` the figure was 16.5% (active). For the molecule `c1ccc(C(=NNc2nc3ccccc3s2)c2ccccn2)cc1`, the activation is 15.9% (active). In the case of `COc1cccc(CNc2nc(NCc3cccs3)nc3ccsc23)c1`, the activation is 24.7% (active). With `Cc1ccc2c(CN3CCN(S(=O)(=O)c4ccccc4C(F)(F)F)CC3)cc(=O)oc2c1` the figure was 6.94% (inactive); with `COc1ccc2c(c1)[C@H]1[C@H](CO2)[C@H](c2ccccc2)[C@]2(C)C(=O)Nc3cc(F)c(F)cc3C(=O)N12`, 0.27% (inactive); with `O=C1CCC(=O)N(O)CCCCCNC(=O)CCC(=O)N(O)CCCCCNC(=O)CCC(=O)N(O)CCCCCN1`, -0.15% (inactive). In the case of `Cc1ccc(S(=O)(=O)NC(C)C(=O)Nc2ccccc2C(=O)N2CCCC2)cc1` (stereo unspecified), the activation was -0.4% (inactive). With `O=C(c1ccc(=O)oc1)N1CCC(C(O)(c2ccccc2)c2ccccc2)CC1`, the activation was 0.08% (inactive). With `COc1ccc(S(=O)(=O)N2CCOCC2)c(C)c1C` the figure was 0.55% (inactive); with `Cc1cc(CN(C)C(=O)c2cc(COc3ccc(C)c(C)c3)on2)n[nH]1`, 1.86% (inactive).

Take `O=C(CCCOc1ccccc1)Nc1cccc(C(=O)O)c1`: the activation is 0.45% (inactive). `Cc1ccc(-c2cccc([C@H]3[C@@H]4C=CC[C@@H](C)[C@@H]4C(=O)N3Cc3ccccc3)c2)cc1`: the activation is 0.28% (inactive). As to `COc1ccc(C(=O)OCC(=O)c2ccc(C)c(S(=O)(=O)N3CCOCC3)c2)cc1OC`, the activation was 15.7% (active). On to `CS(=O)(=O)N(CC(=O)Nc1ccc(F)cc1F)c1cccc([N+](=O)[O-])c1`, for which the activation was 0.11% (inactive).

`Cc1ccccc1N/C(SCc1ccc(Cl)cc1)=C(/C#N)C(N)=O`: the activation was 0.43% (inactive). For `CCCOc1cc(C)c(S(=O)(=O)n2nnc3ccccc32)cc1C` the value was 0.16% (inactive); for `CCCCC(=O)NCc1ccc(F)cc1`, -0.33% (inactive). With `O=C(NCc1ccccc1)C1CCCN(c2nc3ccsc3c(=O)s2)C1` (stereo unspecified) the figure was 18.9% (active). With `Cc1cccc(C(=O)OCC(=O)Nc2sccc2C(N)=O)c1C` the figure was -0.07% (inactive); with `Cc1oc2nc(SCC(=O)Nc3ccc(S(N)(=O)=O)cc3)nc(NC(=O)c3ccccc3)c2c1C`, 0.44% (inactive). For the molecule `COC(=O)c1ccc(CSc2ccc3nnc(-c4ccccc4)n3n2)o1`, the activation is 2.77% (inactive).

Consider `O=C(CSc1nnc(CN2CCCC2)n1-c1ccc(F)cc1)c1ccc2c(c1)OCO2`, for which the activation is 1.52% (inactive). For the molecule `COc1ccccc1S(=O)(=O)c1c(C)cc(C)[nH]c1=O`, the activation was 0.65% (inactive).

As to `CCn1c(SCC(=O)Nc2ccccc2F)nc2c(c1=O)SC(C)C2` (stereo unspecified), the activation is 3.19% (inactive).

Take `O=C(c1ccc(=O)[nH]c1)N(Cc1ccco1)C1(C(=O)NC2CCCCC2)CCCCC1`: the activation is 0.04% (inactive). For the molecule `O=C(CSc1ccc(-c2ccco2)nn1)Nc1cccc(F)c1`, the activation is 16.7% (active).

On to `COc1ccc([C@H]2C[C@@H](n3cc(COC(=O)c4ccccc4)nn3)[C@H](O)CN2C(=O)c2cccs2)cc1`, for which the activation is 4.74% (inactive). Regarding `O=C(NCCCN1CCN(c2ccc(F)cc2)CC1)Nc1ccc([N+](=O)[O-])cc1`, the activation was 15.1% (active).

As for `CN(C(=O)COC(=O)c1ccc(Br)o1)c1c(N)n(Cc2ccccc2)c(=O)[nH]c1=O`, the activation was 2.4% (inactive).

Take `Cc1ccc(N)cc1-n1c(C)ccc1C`: the activation is 0.3% (inactive).

`O=C(CSc1nncn1-c1cccnc1)N1CCOCC1`: the activation was 0.39% (inactive). Consider `COc1ccc(C(=O)NNC(=S)NC(=O)c2ccccc2)cc1`, for which the activation was 38.2% (active). For the molecule `N#Cc1c(-c2ccc(F)cc2)cc(C2CC2)nc1SCC(=O)c1cccs1`, the activation is 0.07% (inactive). Take `Cc1ccc(NC(=O)C(C)c2cccc(C(=O)c3ccccc3)c2)cc1` (stereo unspecified): the activation is 3.5% (inactive). With `OCC[C@H]1C[C@H](O)[C@@H](O)[C@]2(Cc3ccccc3CO2)O1` the figure was 0.07% (inactive). In the case of `COc1ccc(OC)c(NC(=O)C2CCCN2S(=O)(=O)c2cccc3nsnc23)c1` (stereo unspecified), the activation is 0.61% (inactive). For `COc1ccc(OCC(O)CNC(=O)Nc2ccc(Cl)cc2)cc1` (stereo unspecified) the value was 1.9% (inactive); for `CN(C(=O)CN1C(=O)NC(C)(CCc2ccccc2)C1=O)c1ccccc1` (stereo unspecified), 1.76% (inactive).

`CC(C)C(=O)NCC(c1cccs1)S(=O)(=O)c1ccc(F)cc1` (stereo unspecified): the activation is 2.59% (inactive). Take `CCN1C(=NCC(C)C)N[C@@H](CCc2ccccc2)[C@H](C(=O)NCC(C)C)[C@H]1C`: the activation is 0.45% (inactive). Regarding `OCCN1CCN(c2ncnc3c2ncn3[C@H]2CN(Cc3ccco3)C[C@@H](CO)O2)CC1`, the activation is 0.92% (inactive). With `CN(Cc1cccnc1)C(=O)c1cc(COc2ccc3ncccc3c2)on1` the figure was 17.9% (active); with `Cc1nn(C(C)C(=O)N2CCOCC2)c(=O)c2nn(-c3ccccc3)c(C)c12` (stereo unspecified), 2.09% (inactive). With `CC(C)NC(=O)c1ccc(Sc2ccccc2)c([N+](=O)[O-])c1` the figure was -0.3% (inactive); with `S=C1Nc2cc(Cl)ccc2Sc2ccccc21`, 1.17% (inactive); with `Cc1cc(C)c(/C=C2\C(=O)Nc3ccccc32)[nH]1`, 24.4% (active).

As to `O=C(Oc1ccc2c(c1)CCC2)N1CCOCC1`, the activation was 1.59% (inactive).

As for `CC(C)CC(=O)NC(=S)Nc1ccc(F)cc1F`, the activation is 1.3% (inactive).

As to `CN1CCN(CCNC(=O)Nc2ccc([N+](=O)[O-])cc2)CC1`, the activation was 0.55% (inactive). With `CS(=O)(=O)/C(C#N)=C/c1cccn1S(=O)(=O)c1ccc([N+](=O)[O-])cc1` the figure was 0.19% (inactive); with `COc1ccc(-c2n[nH]c(C)c2-c2ccccc2OC)c(O)c1`, 15.4% (active). For `CCC(C(=O)Nc1ccc(C(C)C)cc1)c1ccccc1` (stereo unspecified), the activation was 21.5% (active). In the case of `Cc1ccc(/C=C(\C#N)C(=O)Nc2cccc3ncccc23)o1`, the activation was 2.57% (inactive). With `Cc1ccc(Oc2cc(NC(=O)CCCn3nc(C)c([N+](=O)[O-])c3C)cc([N+](=O)[O-])c2)cc1` the figure was 0.22% (inactive). Consider `CC(=O)Nc1c(-c2ccc(C)cc2)nc2ccc(Cl)cn12`, for which the activation is -0.07% (inactive). Take `CC1CCC2(CC1)NC(=O)N(CC(=O)c1ccc3c(c1)OCO3)C2=O` (stereo unspecified): the activation was 1.72% (inactive). With `CCOC(=O)C(C)Sc1nnc(CSc2nc3nc(C)cc(C)n3n2)o1` (stereo unspecified) the figure was 1.72% (inactive). With `N#CC1(NC(=O)COC(=O)CCN=C2NS(=O)(=O)c3ccccc32)CCCCC1` the figure was 1.21% (inactive); with `c1ccc2c(c1)OCC(CNc1ncnc3nc[nH]c13)O2` (stereo unspecified), 109% (active). `CC(=O)N1CCC(N(C(=O)Nc2ccc(Cl)cc2)C(C)C)CC1`: the activation is 1.09% (inactive). With `CC(C)N(Cc1ccccc1)C(=S)Nc1ccc(OC(F)F)cc1` the figure was 3.54% (inactive). For `Cc1ccc(C)c2c1cc(C)c1nnc(SCC(=O)Nc3cccc(C(=O)O)c3)n12`, the activation was 1.47% (inactive). In the case of `CCCc1ccc(C(=O)COC(=O)CN2C(=O)NC3(CCCCC3C)C2=O)cc1` (stereo unspecified), the activation is 5.23% (inactive).

Take `COc1cc(NC(=O)Nc2ccc(C)cc2)cc([N+](=O)[O-])c1`: the activation was 15.6% (active).

For `CCCc1nc(-c2ccccc2O)n(-c2ccccc2)n1`, the activation was -0.09% (inactive). With `COc1cccc(C2c3[nH]c4ccccc4c3CCN2Cc2cccc(C)n2)c1` (stereo unspecified) the figure was 1.31% (inactive). Turning to `Nc1ccc2[nH]c(=S)sc2c1`, the activation is 0.51% (inactive). In the case of `CN(C)c1ccc(C(CNC(=O)c2ccc(F)cc2)c2c[nH]c3ccccc23)cc1` (stereo unspecified), the activation was 0.33% (inactive).

In the case of `CCOC(=O)C1(Cc2cccc(OC)c2)CCN(C(C)CC(C)(C)O)CC1` (stereo unspecified), the activation was 13.4% (inactive). In the case of `OC(CNCCc1ccc(Cl)cc1Cl)COc1ccccc1` (stereo unspecified), the activation is 16.2% (active). With `Cc1cccc(C(=O)N2CCc3c([nH]c4ccccc34)C2CC(C)C)n1` (stereo unspecified) the figure was 16.4% (active). With `COc1ccc(CSc2nnnn2-c2ccc(O)cc2)cc1F` the figure was 7.29% (inactive). For `Cc1ccc(S(=O)(=O)N2CCC3(CC2)OCCO3)c(C)c1` the value was 0.97% (inactive); for `Cc1c(NS(=O)(=O)c2cc(C(=O)NCCc3ccc(F)cc3)cc(Cl)c2Cl)c(=O)n(-c2ccccc2)n1C`, -0.45% (inactive).

For `CCCCNC(=O)c1nc(C2CCN(S(=O)(=O)c3ccc(F)c(F)c3)CC2)oc1-c1cccc(C(F)(F)F)c1`, the activation was 2.76% (inactive). With `COc1ccc(-n2ncc3c2CC(C)(C)CC3NC(=O)CCc2c(C)nn(C)c2C)cc1` (stereo unspecified) the figure was 2.09% (inactive); with `CC/C(C)=N/Nc1nc2sc3c(c2c(=O)[nH]1)CC(C)(C)OC3`, 0.65% (inactive).

Regarding `O=C(O)c1cc2c(cc1NC(=O)c1c(F)cccc1Cl)OCCCO2`, the activation was 0.67% (inactive).
